# Laboratory results reported in PubChem BioAssay AID463173 (ICCB-Longwood Screening Facility, Harvard Medical School, 2010).
# Hit rate of the full screen: of about 52,000 compounds, about 4,300 (8.3%) were called active. No stated cut-off is given here; in the data, active means survival mostly below about 52% (no sharp cut-off); inactive means mostly above about 56%. The full list was thinned out, with actives kept by preference.
# System: DeltatarO mutant
# Test: S. aureus survival, RN4220 and DeltatarO strains – OD600, teichoic acid synthesis inhibitors, primary screen (AID 463173)
# Conditions: S. aureus RN4220 wild type/DeltatarO growth, OD600, 18 h, stronger effect = lower value, screened at 18.75 µg/mL (by protocol)
row,SMILES,survival
1,Cc1oc(-c2cccc(Br)c2)nc1CN1CCC(C(=O)NCCc2ccc(Cl)cc2)CC1,76% (inactive)
2,O=S(=O)(NCC(c1cccs1)S(=O)(=O)c1ccccc1)c1ccc(F)c(C(F)(F)F)c1 (stereo unspecified),92% (inactive)
3,COc1ccc(COC(=O)C2=C(C)NC3(O)c4ccccc4C(=O)C23O)cc1 (stereo unspecified),90% (inactive)
4,COC(=O)CSc1nnc2n(-c3ccccc3)c(=O)c3c4c(sc3n12)COC(C(C)C)C4 (stereo unspecified),123% (inactive)
5,COC(=O)c1sccc1S(=O)(=O)N(CC(=O)Nc1cc(F)ccc1F)c1ccc(C)c(C)c1,128% (inactive)
6,Cc1c(Cl)ccc2sc(N3CCN(C(=O)CS(=O)(=O)c4ccccc4)CC3)nc12,106% (inactive)
7,COc1cc(OC)cc(C(=O)Nc2c(C(=O)Nc3ccc(F)cc3)oc3ccccc23)c1,62% (inactive)
8,COc1ccc(OC)c(NC(=O)CSc2c3c(nc4cc(Cl)ccc24)CCCC3)c1,86% (inactive)
9,Cc1ccc(CCNC(=O)CCn2nc(-c3ccc(C)cc3)ccc2=O)cc1,94% (inactive)
10,COc1cccc(-c2nc(-c3ccc(-c4ccccc4)nc3OC)no2)c1,10% (active)
11,COc1cc(/C=C(\C#N)c2nc3ccc(C)cc3[nH]2)ccc1OC(C)C,46% (active)
12,O=C(CSc1nccn1Cc1ccc(Cl)cc1)Nc1nc2ccccc2s1,32% (active)
13,O=C(CSc1nc(-c2cccs2)nc2cc(=O)[nH]n12)Nc1ccccc1Cl,76% (inactive)
14,Cc1ccc(CCNS(=O)(=O)c2ccc3c(c2)C(C(C)C)C(=O)N3)cc1 (stereo unspecified),116% (inactive)
15,CSc1nc2c(sc3ccccc32)c(=O)n1Cc1ccc(C)cc1,96% (inactive)
16,CCOc1ccc(Nc2c(S(=O)(=O)c3ccc(Cl)cc3)cnc3ccc(OC)cc23)cc1,67% (inactive)
17,Cc1ccc(-n2c(=O)c3oc4ccccc4c3n(CC(=O)Nc3ccc(F)c(Cl)c3)c2=O)cc1C,65% (inactive)
18,COc1ccc(OC)c(C2c3c(-c4ccc(Br)cc4)n[nH]c3C(=O)N2c2ccc(Cl)cc2)c1 (stereo unspecified),89% (inactive)
19,CCOc1ccccc1C1C(C(=O)Nc2ccccc2OC)=C(C)Nc2nc3ccccc3n21 (stereo unspecified),59% (active)
20,CC(C)(C)c1ccc(OCC(=O)Nc2c(C(=O)c3ccc(F)cc3)oc3ccccc23)cc1,99% (inactive)
21,Clc1cccc(N2CCN(c3nc4ccccc4n4cnnc34)CC2)c1,62% (inactive)

row,SMILES,survival
1,COc1cc(-c2nc3n(n2)C(c2ccc(F)cc2)C(C(N)=O)=C(C)N3)cc(OC)c1OC (stereo unspecified),91% (inactive)
2,O=C(c1ccco1)n1nc(-c2ccc(Cl)cc2)nc1NCc1ccccc1,74% (inactive)
3,CCN(CC)c1ccc(-c2nc(-c3ccccn3)no2)cc1[N+](=O)[O-],41% (active)
4,CCc1ccc(CSc2nc(-c3ccccc3F)nc3c2Cc2c(CO)cnc(C)c2O3)cc1,61% (inactive)
5,O=C(Cn1ncc2c([nH]c3ccccc32)c1=O)Nc1cc(F)ccc1F,81% (inactive)
6,CCN1CCC(N(Cc2ccc3c(c2)OCO3)C(=O)Nc2cc(Cl)ccc2C(=O)OC)CC1,126% (inactive)
7,CCC1CCCCN1C(=O)CSc1nc(-c2ccc(OC)c(OC)c2)cc(C(F)(F)F)n1 (stereo unspecified),-3% (active)
8,CCOc1ccc(/C=C/C(=O)NCc2ccco2)cc1OC,83% (inactive)
9,Cc1ccc2c(c1)-c1onc(C(=O)N3CCN(c4cc(Cl)ccc4C)CC3)c1CO2,57% (active)
10,COc1ccc(-c2cc3nccc(C4CCN(C(=O)OC(C)(C)C)CC4)n3n2)cc1,102% (inactive)
11,CCOc1ccc(Nc2cc(C)nc3nncn23)cc1,60% (inactive)
12,COC(=O)c1c(NC(=O)CCCOc2cccc(C)c2)sc2c1CCC2,15% (active)
13,COc1ccc(-c2nc3ccccc3o2)cc1NC(=O)c1ccc(-c2ccc(C)c(Cl)c2)o1,41% (active)
14,Cc1cccc(C)c1NC(=O)C(NS(=O)(=O)c1cccs1)c1ccccc1 (stereo unspecified),56% (inactive)
15,COc1cccc(CNS(=O)(=O)c2ccc3c(c2)C(C(C)C)C(=O)N3)c1 (stereo unspecified),129% (inactive)
16,Cc1ccc(-n2ncc3c(NC(C)c4ccccc4)ncnc32)cc1 (stereo unspecified),94% (inactive)
17,CCCCN(CC)CCNC(=O)CN1C(=O)COc2ccc(S(=O)(=O)N3CCOCC3)cc21,86% (inactive)
18,CCOC(=O)c1nnc2c(-c3ccc(Cl)cc3)c(C)nn2c1C,49% (inactive)
19,Cc1cc(C)c2sc(NC(=O)c3ccc(S(=O)(=O)N4CCOCC4)cc3)nc2c1,101% (inactive)
20,CCc1ccc(NCc2cc3cc4c(cc3n(CC(=O)Nc3ccccc3Cl)c2=O)OCO4)cc1,73% (inactive)
21,CN(C)c1ccc(CNS(=O)(=O)c2csc(C(N)=O)c2)cc1,60% (inactive)

row,SMILES,survival
1,COc1ccc(-n2ccn(CC(=O)Nc3ccccc3C(F)(F)F)c(=O)c2=O)cc1OC,80% (inactive)
2,CCCCC(c1nnnn1C(C)C)N1CCN(c2ccc(F)cc2)CC1 (stereo unspecified),85% (inactive)
3,COc1cc(NS(=O)(=O)c2cc(Br)cc3c2N(C(=O)C2CC2)CC3)cc(OC)c1,99% (inactive)
4,COc1ccc(C(=O)N(Cc2ccc(C(C)C)cc2)C2CCS(=O)(=O)C2)cc1 (stereo unspecified),62% (inactive)
5,COc1cccc(-n2c(-c3cccc(F)c3)nc3c(cnn3-c3ccc(C)cc3)c2=O)c1,76% (inactive)
6,O=C(NCC(c1cccnc1)N1CCc2ccccc21)c1ccc(F)cc1 (stereo unspecified),100% (inactive)
7,CCOC(=O)c1cc(S(=O)(=O)Nc2cc(OC)ccc2OC)[nH]n1,119% (inactive)
8,CCC1CN(C(=O)NCc2ccc(C)cc2)c2cc(Cl)ccc2O1 (stereo unspecified),93% (inactive)
9,CC(=O)Nc1nc2n(n1)C(c1ccc(F)cc1)C=C(c1ccc(Cl)cc1)N2 (stereo unspecified),59% (inactive)
10,COc1ccccc1Cn1cc(C(=O)c2ccccc2)c(=O)c2cc(OC)c(OC)cc21,23% (active)
11,COc1cc(-c2nnc(SCC(=O)N3CCCc4ccccc43)o2)cc(OC)c1OC,66% (inactive)
12,O=C1c2[nH]nc(-c3ccccc3O)c2C(c2ccc(Cl)cc2)N1CCc1ccccc1 (stereo unspecified),4% (active)
13,Cc1ccc(-n2c(=O)c3ccc(C(=O)NCc4ccco4)cc3n(Cc3ccc(Cl)cc3)c2=O)cc1,77% (inactive)
14,CCCCOc1ccc(C2C(=O)N(C3CCCCC3)CC(=O)N2CCCC)cc1 (stereo unspecified),89% (inactive)
15,CC(=O)Nc1ccc(-n2c(CCC(=O)O)ccc2-c2ccc(C)cc2)cc1,56% (inactive)
16,CCN(CC)c1ccc(-c2nc(-c3ccccc3C)no2)cc1[N+](=O)[O-],68% (inactive)
17,CN(C)S(=O)(=O)c1ccc(C(=O)NCCSc2c(-c3ccc(Cl)cc3)[nH]c3ccccc23)cc1,67% (inactive)
18,CCOc1ccc(NC(=O)Cn2nc3c(cc2=O)CC(C)CC3)cc1 (stereo unspecified),98% (inactive)
19,COC(=O)COc1ccc(C2C(C(=O)OC)=C(C)NC3=C2C(=O)c2ccccc23)cc1OC (stereo unspecified),29% (active)
